Screening data (PubChem)
Sampled rows, rich in hits. Any-hit rate of the full collection: about 1.9%.
Pemphigus Ab inh = human desmoglein-3 autoantibody binding inhibition. 310,000 compounds, 0.48% hits. DSG3-coupled beads, scFv-anti-DSG3-GFP binding, flow cytometry; hits give low values. P32926. AID 588358. binding (percent of control), % at 10 µM;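 active = binding more than 3 SD below its plate's average and above zero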;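 also: hits lower antibody fragment binding to DSG3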
NSD2 HMT inh = NSD2 (human) methyltransferase inhibition; O96028; NSD2 peptide methylation, AlphaScreen, 120 min; inhibition, % at 12.5 µM; 310,000 compounds, 0.54% hits; AID 743445
ATG4B inh = blocks human ATG4B protease cleavage of LC3 substrate. Q9Y4P1. ATG4B cleavage of LC3-PLA2, NBD-HPC fluorescence, 1 h. inhibition, % at 8.33 µM. 340,000 compounds, 0.51% hits. AID 504462; in the data active = inhibition above about 40%
CaV13 ICDI inh = Primary screen for inhibitors of IQ motif and Ca2+-dependent inactivation inhibitor domain binding in CACNA1D, Förster resonance energy transfer in living cells, … | HEK cells, CFP/YFP FRET ICDI-IQ, plate reader, 10 min; percent FRET-ratio fall versus neutral wells | inhibition, % at 12.3 µM | 340,000 compounds, 0.098% hits;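 active = mean replicate inhibition of at least 30% and at least 1% of replicates passing that level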;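 also: 0% = median of the neutral control wells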
N-glyco inh = blocks N-linked glycosylation in D54 reporter cells; D54 ERlucT glycosylation luciferase reporter, 24 h; percent of 100 nM tunicamycin response; reporter increase, % at 12.5 µM; 360,000 compounds, 0.23% hits;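 active = mean luciferase reporter signal, scaled so untreated is 0 and the glycosylation-blocking control 100, at or above a set limit in every replicate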;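 also: luciferase carries N-glycosylation sites so blocking glycosylation raises the light; 0% = median of neutral control wells and 100% = median of 100 nM tunicamycin wells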
Vif imaging = blocks HIV Vif function; HEK293T cells, Vif self-association by quenched fluorescence, imaging, 24 h; inhibition, % at 7.49 µM; 340,000 compounds, 0.35% hits; AID 602346; in the data active = inhibition above about 50%, passing the limit was not always enough
ATG4B confirm = ATG4B (human) inhibition, single-dose confirmed; shares compounds with ATG4B inh; ATG4B protease fluorescent substrate cleavage assay; inhibition, % at 8.33 µM; 320 compounds, 92% hits; in the data active = inhibition above about 39%
PLA2 counter = inhibits human PLA2, flagging false ATG4B inhibitors; shares compounds with ATG4B inh; purified PLA2, NBD-C6-HPC fluorescence, 45 min; inhibition, % at 8.33 µM; 1,600 compounds, 66% hits; AID 588402
Active calls of the source: *. Rule as the data show it, unless noted: active = inhibition above about 50%; inactive = the rest.

For Cc1ccc(N2C(=O)CC(N(O)C3CC(=O)N(c4ccc(C)cc4)C3=O)C2=O)cc1 (stereo not drawn) the results were Pemphigus Ab inh 100.1, NSD2 HMT inh -5.6, ATG4B inh -13.7, CaV13 ICDI inh -4.0, N-glyco inh 0.9 and Vif imaging 9.3.
Cc1cc(NC(=O)Nc2ccc(F)c(Cl)c2)no1 was read as Pemphigus Ab inh 101.2, NSD2 HMT inh 3.1, ATG4B inh -5.1, CaV13 ICDI inh -4.3, N-glyco inh -2.5 and Vif imaging -14.8.
N#Cc1c(NC(=S)NC(=O)c2ccccc2)sc2c1CCCC2 was read as Pemphigus Ab inh 99.4, NSD2 HMT inh 0.7, ATG4B inh -7.9, CaV13 ICDI inh -5.5, N-glyco inh 5.1 and Vif imaging 0.9.
Screening COc1cc2c(cc1NC(=O)C(C)Sc1ccc(NC(C)=O)cc1)oc1ccccc12 (stereo not drawn) returned Pemphigus Ab inh 103.1, NSD2 HMT inh -1.9, ATG4B inh 43.5*, CaV13 ICDI inh -4.6, N-glyco inh -2.3, Vif imaging -0.2, ATG4B confirm 90.9* and PLA2 counter 39.1.
`Cc1cccc(OC(=O)Cn2c(C(F)(F)F)nc3ccccc32)c1` gave Pemphigus Ab inh 98.9, NSD2 HMT inh -0.9, ATG4B inh 0.2, CaV13 ICDI inh -3.5, N-glyco inh 0.9 and Vif imaging -4.8.
Screening C=CCn1c(SCc2cc(C(C)=O)ccc2OCC)nc2ccccc2c1=O returned Pemphigus Ab inh 128.1, NSD2 HMT inh -0.3, ATG4B inh 49.8*, CaV13 ICDI inh -4.8, N-glyco inh 13.4, Vif imaging 20.5, ATG4B confirm 51.8* and PLA2 counter 29.1.
COc1ccc(C(=O)On2c(-c3ccc(Br)cc3)nc3ccccc3c2=O)cc1 was read as Pemphigus Ab inh 92.1, NSD2 HMT inh -0.4, ATG4B inh 55.9*, CaV13 ICDI inh -18.6, N-glyco inh 9.4, Vif imaging 5.7 and PLA2 counter 65.5*.
For O=C(c1cc(-c2ccccc2)on1)N1CCc2ccccc2C1 the results were Pemphigus Ab inh 100.7, NSD2 HMT inh -1.0, ATG4B inh 40.6*, CaV13 ICDI inh -2.6, N-glyco inh 1.1, Vif imaging 5.3 and PLA2 counter 51.6*.
For Fc1ccc(CSc2nc3ccccc3[nH]2)c2ccccc12 the results were Pemphigus Ab inh 103.5, NSD2 HMT inh 12.5, ATG4B inh 66.5*, CaV13 ICDI inh -0.8, N-glyco inh -0.9, Vif imaging 2.6 and PLA2 counter 74.3*.
Screening N#Cc1ccc(-c2ccccc2)nc1SCC(=O)c1cccc(Cl)c1 returned Pemphigus Ab inh 111.3, NSD2 HMT inh 1.0, ATG4B inh -3.0, CaV13 ICDI inh -6.9, N-glyco inh 0.4 and Vif imaging inactive.
Cc1ccccc1NC1=C/C(=N\S(=O)(=O)c2ccc(C(=O)O)cc2)c2ccccc2C1=O was read as Pemphigus Ab inh 90.5, NSD2 HMT inh 139.2*, ATG4B inh 59.3*, CaV13 ICDI inh -6.9, N-glyco inh 4.1, Vif imaging 6.7, ATG4B confirm 37.3 and PLA2 counter 27.6.
For CCCc1cc(=O)[nH]c(SCC(=O)N2N=C(c3ccc(Cl)cc3)CC2c2ccco2)n1 (stereo not drawn) the results were Pemphigus Ab inh 112.2, NSD2 HMT inh 2.5, ATG4B inh 47.6*, CaV13 ICDI inh -4.9, N-glyco inh -0.2, Vif imaging 1.9, ATG4B confirm 73.4* and PLA2 counter 39.6.
`O=C(CSc1nc2ncc(Cl)cc2[nH]1)Nc1cccc(F)c1` gave Pemphigus Ab inh 98.7, NSD2 HMT inh -3.1, ATG4B inh -3.4, CaV13 ICDI inh -5.0, N-glyco inh -1.2 and Vif imaging -16.6.
For COc1ccccc1-n1cnc2c(c1=O)c1nc3ccccc3nc1n2-c1ccc(C)c(C)c1 the results were Pemphigus Ab inh 34.6*, NSD2 HMT inh -2.7, ATG4B inh 43.5*, CaV13 ICDI inh 5.8, N-glyco inh -5.5, Vif imaging -26.4 and PLA2 counter 3.8.
